# This is part of a sample that, as a whole, favours compounds with a hit. Of some 79,000 tested, about 15% had one in any assay. Unmarked numbers belong to inactive results. Activity calls are given as the source filed them. Cut-off read from the data, not from the text of the source: active = growth inhibition above about 70%; inactive = the rest.
# How the values were obtained:
# [1] = NCI Yeast Anticancer Drug Screen. Data for the rad52 strain (AID 147);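 note: 0% = growth of vehicle-treated control cultures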; conditions: S. cerevisiae rad52 mutant growth inhibition, stronger effect = higher value
# Procedure, shortened: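 Growth of repair-deficient yeast cells was compared between compound-treated and vehicle-treated cultures to give percent inhibition.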
# [2] = NCI Yeast Anticancer Drug Screen. Data for the wt1 strain (AID 149);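 note: 0% = growth of vehicle-treated wt1 cultures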; conditions: S. cerevisiae wt1 strain (SPY 50644) growth inhibition, stronger effect = higher value
# Procedure, shortened: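 Using yeast strain wt1, compound-induced growth inhibition was determined against vehicle-treated cultures.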
# [3] = NCI Yeast Anticancer Drug Screen. Data for the mgt1 strain (AID 153); conditions: S. cerevisiae mgt1 mutant growth inhibition, stronger effect = higher value
# Procedure, shortened: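 Compounds were applied to mgt1 mutant yeast, and growth was then compared against vehicle-treated control cultures to give percent inhibition.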
# [4] = NCI Yeast Anticancer Drug Screen. Data for the rad50 strain (AID 155);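 note: 0% = growth of vehicle-only cultures of the same strain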; conditions: S. cerevisiae rad50 strain growth inhibition, stronger effect = higher value
# Procedure, shortened: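 Relative growth inhibition (compound vs vehicle) was measured in yeast with a defined repair-gene alteration.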
# [5] = NCI Yeast Anticancer Drug Screen. Data for the mec2-1 strain (AID 157); conditions: S. cerevisiae mec2-1 strain, stronger effect = higher value
# Procedure, shortened: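 Compounds were applied to mec2-1 yeast cells. Their growth was then compared with that of vehicle-treated cultures to give growth inhibition.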
# [6] = NCI Yeast Anticancer Drug Screen. Data for the rad14 strain (AID 159);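 note: 0% = growth of vehicle-treated control cultures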; conditions: S. cerevisiae rad14 strain growth inhibition, stronger effect = higher value
# Procedure, shortened: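 Screen for anticancer potential: a yeast strain altered in DNA damage repair is grown with compound, and reduced growth is quantified against vehicle controls.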
# [7] = NCI Yeast Anticancer Drug Screen. Data for the sgs1 mgt1 strain (AID 161);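 note: 0% = growth of cultures given vehicle only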; conditions: S. cerevisiae sgs1 mgt1 strain, stronger effect = higher value
# Procedure, shortened: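 Growth of a repair-deficient yeast mutant was monitored after compound treatment and expressed as inhibition relative to vehicle-treated cultures.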
# [8] = NCI Yeast Anticancer Drug Screen. Data for the cln2 rad14 strain (AID 165);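 note: 0% = growth equal to vehicle treated cultures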; conditions: S. cerevisiae cln2 rad14 strain, stronger effect = higher value
# Procedure, shortened: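 Strain: cln2 rad14 yeast, altered in cell cycle control and DNA damage repair. Read-out: growth inhibition vs vehicle.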
# [9] = NCI Yeast Anticancer Drug Screen. Data for the bub3 strain (AID 167); conditions: S. cerevisiae bub3 mutant strain, stronger effect = higher value
# Procedure, shortened: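 Screening used yeast with an engineered genetic alteration affecting cell cycle control. Compound-exposed cultures were compared with vehicle cultures, and reduced growth was taken as inhibition.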
# [10] = NCI Yeast Anticancer Drug Screen. Data for the wt2 strain (AID 169);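 note: 0% = growth of vehicle-treated yeast cultures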; conditions: S. cerevisiae wt2 strain growth inhibition, stronger effect = higher value
# Procedure, shortened: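 Growth of compound-treated yeast is measured and expressed as inhibition relative to vehicle-only controls.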
# [11] = NCI Yeast Anticancer Drug Screen. Data for the sgs1 strain (AID 173);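 note: 0% = growth of vehicle-only control cultures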; conditions: S. cerevisiae sgs1 mutant, stronger effect = higher value
# Procedure, shortened: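 Strain with an altered DNA repair or cell cycle pathway exposed to compound. Growth then measured. Value = inhibition versus vehicle control.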
# [12] = NCI Yeast Anticancer Drug Screen. Data for the mlh1 rad18 strain (AID 175); conditions: S. cerevisiae mlh1 rad18 strain growth inhibition, stronger effect = higher value
# Procedure, shortened: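 A repair-deficient yeast strain is exposed to test compound, and growth is scored relative to vehicle-treated controls.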
# [13] = NCI Yeast Anticancer Drug Screen. Data for the rad18 strain (AID 177); conditions: S. cerevisiae rad18 mutant growth inhibition, stronger effect = higher value
# Procedure, shortened: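 DNA-repair-defective yeast; compound treatment; growth inhibition scored against vehicle.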
# [14] = NCI Yeast Anticancer Drug Screen. Data for the CLN2oe strain (AID 163);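 note: 0% = growth of vehicle-only control cultures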; conditions: S. cerevisiae CLN2oe strain, stronger effect = higher value
# Procedure, shortened: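 Cells of an engineered yeast line with disturbed cell-cycle regulation are treated with compound. Inhibition of growth is then calculated relative to the vehicle-treated reference.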
# [15] = NCI Yeast Anticancer Drug Screen. Data for the mlh1 strain (AID 171);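 note: 0% = growth of vehicle-treated control cultures of the same strain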; conditions: S. cerevisiae mlh1 strain growth inhibition, stronger effect = higher value
# Procedure, shortened: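 Test agents were incubated with yeast bearing a defined DNA damage repair or cell cycle control alteration; values are growth inhibition normalised to vehicle-treated cultures.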
# [16] = at 5.0 µM (retest, dose inferred, filed as 0.5)
# [17] = at 50.0 µM (retest, dose inferred, filed as 5.0)
smiles,measurement,setting,value
CCCCCCNCCCNc1c2ccccc2nc2cccc([N+](=O)[O-])c12,growth inhibition,[1]; at 1.2 µM,43%
same,growth inhibition,[1]; at 3.7 µM,80% (active)
same,growth inhibition,[1]; at 11.0 µM,92% (active)
same,growth inhibition,[1]; at 33.0 µM,95% (active)
same,growth inhibition,[1]; at 100.0 µM,95% (active)
same,growth inhibition,[2]; at 1.2 µM,-2%
same,growth inhibition,[2]; at 3.7 µM,0%
same,growth inhibition,[2]; at 11.0 µM,8%
same,growth inhibition,[2]; at 33.0 µM,59%
same,growth inhibition,[2]; at 100.0 µM,92% (active)
same,growth inhibition,[3]; at 1.2 µM,-4%
same,growth inhibition,[3]; at 3.7 µM,-4%
same,growth inhibition,[3]; at 11.0 µM,11%
same,growth inhibition,[3]; at 33.0 µM,78% (active)
same,growth inhibition,[3]; at 100.0 µM,94% (active)
same,growth inhibition,[4]; at 1.2 µM,24%
same,growth inhibition,[4]; at 3.7 µM,64%
same,growth inhibition,[4]; [16],69%
same,growth inhibition,[4]; at 11.0 µM,90% (active)
same,growth inhibition,[4]; at 33.0 µM,94% (active)
same,growth inhibition,[4]; [17],98% (active)
same,growth inhibition,[4]; at 50.0 µM,83.3% (active)
same,growth inhibition,[4]; at 100.0 µM,96% (active)
same,growth inhibition,[5]; at 1.2 µM,4%
same,growth inhibition,[5]; at 3.7 µM,40%
same,growth inhibition,[5]; [16],15%
same,growth inhibition,[5]; at 11.0 µM,94% (active)
same,growth inhibition,[5]; at 33.0 µM,97% (active)
same,growth inhibition,[5]; [17],99% (active)
same,growth inhibition,[5]; at 50.0 µM,88.1% (active)
same,growth inhibition,[5]; at 100.0 µM,97% (active)
same,growth inhibition,[6]; at 1.2 µM,23%
same,growth inhibition,[6]; at 3.7 µM,86% (active)
same,growth inhibition,[6]; at 11.0 µM,98% (active)
same,growth inhibition,[6]; at 33.0 µM,98% (active)
same,growth inhibition,[6]; at 100.0 µM,97% (active)
same,growth inhibition,[7]; [16],84% (active)
same,growth inhibition,[7]; [17],97% (active)
same,growth inhibition,[7]; at 50.0 µM,74.3% (active)
same,growth inhibition,[8]; [16],80% (active)
same,growth inhibition,[8]; [17],99% (active)
same,growth inhibition,[8]; at 50.0 µM,85.4% (active)
same,growth inhibition,[9]; at 1.2 µM,-10%
same,growth inhibition,[9]; at 3.7 µM,-16%
same,growth inhibition,[9]; [16],-42%
same,growth inhibition,[9]; at 11.0 µM,-12%
same,growth inhibition,[9]; at 33.0 µM,15%
same,growth inhibition,[9]; [17],98% (active)
same,growth inhibition,[9]; at 50.0 µM,43.9%
same,growth inhibition,[9]; at 100.0 µM,98% (active)
same,growth inhibition,[10]; at 1.2 µM,-1%
same,growth inhibition,[10]; at 3.7 µM,0%
same,growth inhibition,[10]; at 11.0 µM,5%
same,growth inhibition,[10]; at 33.0 µM,31%
same,growth inhibition,[10]; at 100.0 µM,96% (active)
same,growth inhibition,[11]; at 1.2 µM,62%
same,growth inhibition,[11]; at 3.7 µM,80% (active)
same,growth inhibition,[11]; at 11.0 µM,90% (active)
same,growth inhibition,[11]; at 33.0 µM,93% (active)
same,growth inhibition,[11]; at 100.0 µM,95% (active)
same,growth inhibition,[12]; [16],76% (active)
same,growth inhibition,[12]; [17],98% (active)
same,growth inhibition,[12]; at 50.0 µM,78.5% (active)
same,growth inhibition,[13]; at 1.2 µM,93% (active)
same,growth inhibition,[13]; at 3.7 µM,95% (active)
same,growth inhibition,[13]; at 11.0 µM,96% (active)
same,growth inhibition,[13]; at 33.0 µM,96% (active)
same,growth inhibition,[13]; at 100.0 µM,95% (active)
CC(=O)Oc1ccc2c(c1)Cc1cc(N3C(=O)C=CC3=O)ccc1-2,growth inhibition,[2]; at 1.2 µM,1%
same,growth inhibition,[2]; at 3.7 µM,12%
same,growth inhibition,[2]; at 11.0 µM,35%
same,growth inhibition,[2]; at 33.0 µM,93% (active)
same,growth inhibition,[2]; at 100.0 µM,97% (active)
same,growth inhibition,[3]; at 1.2 µM,7%
same,growth inhibition,[3]; at 3.7 µM,19%
same,growth inhibition,[3]; at 11.0 µM,58%
same,growth inhibition,[3]; at 33.0 µM,98% (active)
same,growth inhibition,[3]; at 100.0 µM,95% (active)
same,growth inhibition,[4]; at 1.2 µM,7%
same,growth inhibition,[4]; at 3.7 µM,32%
same,growth inhibition,[4]; [16],27%
same,growth inhibition,[4]; at 11.0 µM,83% (active)
same,growth inhibition,[4]; at 33.0 µM,96% (active)
same,growth inhibition,[4]; [17],99% (active)
same,growth inhibition,[4]; at 50.0 µM,46.1%
same,growth inhibition,[4]; at 100.0 µM,93% (active)
same,growth inhibition,[5]; at 1.2 µM,15%
same,growth inhibition,[5]; at 3.7 µM,30%
same,growth inhibition,[5]; [16],44%
same,growth inhibition,[5]; at 11.0 µM,72% (active)
same,growth inhibition,[5]; at 33.0 µM,97% (active)
same,growth inhibition,[5]; [17],99% (active)
same,growth inhibition,[5]; at 50.0 µM,47.7%
same,growth inhibition,[5]; at 100.0 µM,97% (active)
same,growth inhibition,[7]; [16],17%
same,growth inhibition,[7]; [17],99% (active)
same,growth inhibition,[7]; at 50.0 µM,58.2%
same,growth inhibition,[14]; at 1.2 µM,1%
same,growth inhibition,[14]; at 3.7 µM,12%
same,growth inhibition,[14]; at 11.0 µM,35%
same,growth inhibition,[14]; at 33.0 µM,92% (active)
same,growth inhibition,[14]; at 100.0 µM,96% (active)
same,growth inhibition,[8]; [16],7%
same,growth inhibition,[8]; [17],98% (active)
same,growth inhibition,[8]; at 50.0 µM,24.2%
same,growth inhibition,[9]; at 1.2 µM,-9%
same,growth inhibition,[9]; at 3.7 µM,1%
same,growth inhibition,[9]; [16],8%
same,growth inhibition,[9]; at 11.0 µM,37%
same,growth inhibition,[9]; at 33.0 µM,94% (active)
same,growth inhibition,[9]; [17],98% (active)
same,growth inhibition,[9]; at 50.0 µM,48.6%
same,growth inhibition,[9]; at 100.0 µM,97% (active)
same,growth inhibition,[10]; at 1.2 µM,1%
same,growth inhibition,[10]; at 3.7 µM,15%
same,growth inhibition,[10]; at 11.0 µM,46%
same,growth inhibition,[10]; at 33.0 µM,98% (active)
same,growth inhibition,[10]; at 100.0 µM,96% (active)
same,growth inhibition,[15]; at 1.2 µM,13%
same,growth inhibition,[15]; at 3.7 µM,24%
same,growth inhibition,[15]; at 11.0 µM,74% (active)
same,growth inhibition,[15]; at 33.0 µM,98% (active)
same,growth inhibition,[15]; at 100.0 µM,97% (active)
same,growth inhibition,[11]; at 1.2 µM,16%
same,growth inhibition,[11]; at 3.7 µM,33%
same,growth inhibition,[11]; at 11.0 µM,79% (active)
same,growth inhibition,[11]; at 33.0 µM,98% (active)
same,growth inhibition,[11]; at 100.0 µM,97% (active)
same,growth inhibition,[12]; [16],67%
same,growth inhibition,[12]; [17],98% (active)
same,growth inhibition,[12]; at 50.0 µM,40.6%
same,growth inhibition,[13]; at 1.2 µM,10%
same,growth inhibition,[13]; at 3.7 µM,30%
same,growth inhibition,[13]; at 11.0 µM,85% (active)
same,growth inhibition,[13]; at 33.0 µM,96% (active)
same,growth inhibition,[13]; at 100.0 µM,95% (active)

# Reference: PubChem BioAssay (NCI)
